In publication PMC7862700, “An all-to-all approach to the identification of sequence-specific readers for epigenetic DNA modifications on cytosine” one finds binding signal data, which are given here for seven sequences.

What all share (assay): DAPPL (digital affinity profiling via proximity ligation, sequencing); 10 mM Tris-HCl pH 7.5, 50 mM NaCl, 1 mM DTT, 4% glycerol, room temperature, 30 min; GST-TFs on glutathione beads, 16-mer random dsDNA library, 0.1% formaldehyde crosslink after washing; high values mean tight binding
What all share (settings): protein: recombinant; tags: N-terminal GST; dsDNA, one strand shown

The target in one experiment is T1, ERF (Homo sapiens, UniProt P50548 1-548).
T1 sequence: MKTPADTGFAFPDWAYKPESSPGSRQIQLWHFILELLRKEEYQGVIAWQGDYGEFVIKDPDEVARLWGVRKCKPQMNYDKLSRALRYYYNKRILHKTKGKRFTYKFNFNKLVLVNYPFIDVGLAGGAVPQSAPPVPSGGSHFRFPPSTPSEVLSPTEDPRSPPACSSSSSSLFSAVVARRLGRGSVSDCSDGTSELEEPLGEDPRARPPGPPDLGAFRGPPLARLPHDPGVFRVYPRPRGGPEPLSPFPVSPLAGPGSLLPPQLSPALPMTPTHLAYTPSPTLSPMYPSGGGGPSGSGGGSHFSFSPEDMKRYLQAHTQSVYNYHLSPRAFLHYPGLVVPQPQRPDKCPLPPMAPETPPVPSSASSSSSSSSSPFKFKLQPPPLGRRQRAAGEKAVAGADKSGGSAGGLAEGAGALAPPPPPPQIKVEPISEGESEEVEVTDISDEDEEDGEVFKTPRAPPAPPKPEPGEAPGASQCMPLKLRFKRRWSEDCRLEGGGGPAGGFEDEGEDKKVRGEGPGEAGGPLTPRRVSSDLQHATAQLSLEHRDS
The procedure, abridged:
(§1)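 Binding signal is each hexamer's read frequency for a factor divided by its frequency in the tag-only sample. The factors were GST-fused human transcription factors from yeast, captured on glutathione beads, DNA-barcoded and pooled with that sample. Pools were incubated with 200 nmole of a random double-stranded 16-mer DNA library in Tris/NaCl/DTT/glycerol buffer at room temperature for 30 min, then washed, crosslinked with 0.1% formaldehyde, proximity-ligated with BsaI/T4 ligase (1 h, 37 °C), PCR-amplified and sequenced on an Illumina NextSeq500.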

Another experiment deals with T2, ETV3L (Homo sapiens, UniProt Q6ZN32 1-361).
T2 sequence: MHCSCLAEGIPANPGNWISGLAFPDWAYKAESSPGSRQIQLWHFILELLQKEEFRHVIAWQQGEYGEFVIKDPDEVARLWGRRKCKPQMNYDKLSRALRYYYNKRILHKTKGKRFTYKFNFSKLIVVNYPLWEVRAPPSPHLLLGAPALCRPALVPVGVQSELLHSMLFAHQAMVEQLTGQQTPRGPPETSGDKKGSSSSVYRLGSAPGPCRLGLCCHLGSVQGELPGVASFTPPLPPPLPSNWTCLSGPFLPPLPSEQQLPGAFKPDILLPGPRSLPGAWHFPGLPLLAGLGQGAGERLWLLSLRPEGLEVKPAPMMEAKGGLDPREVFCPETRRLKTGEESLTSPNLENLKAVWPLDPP
The procedure, abridged:
as §1

The target in the next experiment is T3, ETS2 (Homo sapiens, UniProt P15036 1-469).
T3 sequence: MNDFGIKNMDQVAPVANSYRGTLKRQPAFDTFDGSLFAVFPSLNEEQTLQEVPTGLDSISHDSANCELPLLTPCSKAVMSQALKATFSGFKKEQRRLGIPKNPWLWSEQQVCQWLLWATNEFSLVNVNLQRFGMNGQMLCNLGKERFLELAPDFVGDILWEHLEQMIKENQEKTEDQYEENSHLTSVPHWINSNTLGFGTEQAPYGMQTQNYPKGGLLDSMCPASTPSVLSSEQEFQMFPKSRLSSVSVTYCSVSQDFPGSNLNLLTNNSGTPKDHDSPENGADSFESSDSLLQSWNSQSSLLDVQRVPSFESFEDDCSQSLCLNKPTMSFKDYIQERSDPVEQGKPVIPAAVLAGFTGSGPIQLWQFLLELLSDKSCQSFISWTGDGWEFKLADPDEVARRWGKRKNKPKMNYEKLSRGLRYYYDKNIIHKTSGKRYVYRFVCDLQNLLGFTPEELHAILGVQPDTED
The method in brief: as §1

Another experiment addresses T4, SPDEF (Homo sapiens, UniProt O95238 1-335).
T4 sequence: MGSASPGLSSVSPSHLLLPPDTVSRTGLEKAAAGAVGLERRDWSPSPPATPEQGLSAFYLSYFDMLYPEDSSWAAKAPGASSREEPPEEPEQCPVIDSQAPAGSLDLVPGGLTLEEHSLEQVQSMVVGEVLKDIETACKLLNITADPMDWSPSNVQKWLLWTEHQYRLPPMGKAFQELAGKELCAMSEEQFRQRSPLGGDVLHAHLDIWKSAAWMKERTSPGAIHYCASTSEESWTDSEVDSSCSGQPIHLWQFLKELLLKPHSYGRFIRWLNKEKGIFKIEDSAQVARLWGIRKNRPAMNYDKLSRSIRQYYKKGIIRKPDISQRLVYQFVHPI
The procedure, abridged: as §1

For the next experiment, the target named is T5, ETV7 (Homo sapiens, UniProt Q9Y603 1-341).
T5 sequence: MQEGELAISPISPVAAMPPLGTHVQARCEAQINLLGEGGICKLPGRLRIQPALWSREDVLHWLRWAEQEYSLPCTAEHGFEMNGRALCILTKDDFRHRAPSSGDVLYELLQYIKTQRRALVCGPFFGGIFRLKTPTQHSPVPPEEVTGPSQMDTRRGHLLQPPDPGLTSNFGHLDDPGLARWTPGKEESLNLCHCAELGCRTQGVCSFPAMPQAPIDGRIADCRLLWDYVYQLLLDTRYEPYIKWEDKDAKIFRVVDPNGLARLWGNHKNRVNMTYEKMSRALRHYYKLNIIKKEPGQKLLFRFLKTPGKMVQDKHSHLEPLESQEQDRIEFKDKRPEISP
The procedure, abridged:
as §1

Another experiment deals with T6, ELF5 (Homo sapiens, UniProt Q9UKW6-2 1-255).
T6 sequence: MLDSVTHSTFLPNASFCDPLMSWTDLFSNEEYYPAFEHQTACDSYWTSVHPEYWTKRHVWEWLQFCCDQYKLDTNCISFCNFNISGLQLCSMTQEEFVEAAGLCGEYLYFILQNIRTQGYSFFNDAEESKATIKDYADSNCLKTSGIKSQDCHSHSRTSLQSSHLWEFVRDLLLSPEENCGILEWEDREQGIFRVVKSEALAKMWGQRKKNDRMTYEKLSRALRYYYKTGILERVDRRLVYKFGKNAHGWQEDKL
The method in brief: as §1

The next experiment concerns the target T7, ETV3 (Homo sapiens, UniProt P41162-2 1-143).
T7 sequence: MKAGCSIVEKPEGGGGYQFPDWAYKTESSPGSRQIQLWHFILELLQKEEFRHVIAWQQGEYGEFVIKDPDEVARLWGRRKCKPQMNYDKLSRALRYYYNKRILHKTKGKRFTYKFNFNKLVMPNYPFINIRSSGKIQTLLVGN
The method in brief: as §1

The next experiment addresses ETV6 (Homo sapiens, UniProt P41212 1-452). The procedure, abridged:
as §1

Sequence of ETV6 (P41212 whole entry): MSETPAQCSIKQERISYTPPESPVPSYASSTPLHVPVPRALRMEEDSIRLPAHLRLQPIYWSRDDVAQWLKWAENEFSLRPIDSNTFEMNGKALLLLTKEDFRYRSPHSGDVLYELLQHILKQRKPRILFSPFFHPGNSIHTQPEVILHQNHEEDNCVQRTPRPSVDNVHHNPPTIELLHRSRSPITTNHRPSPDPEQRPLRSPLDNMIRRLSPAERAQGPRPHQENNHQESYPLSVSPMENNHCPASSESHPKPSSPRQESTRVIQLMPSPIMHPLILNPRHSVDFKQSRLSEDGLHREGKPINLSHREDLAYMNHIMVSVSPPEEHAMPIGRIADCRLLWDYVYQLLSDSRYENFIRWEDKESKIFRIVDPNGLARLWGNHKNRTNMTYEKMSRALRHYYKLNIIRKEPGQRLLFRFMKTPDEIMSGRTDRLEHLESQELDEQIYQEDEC

Regarding TGTACG, the binding signal in the experiment with ERF is 1.14 fold enrichment (6-mer frequency, TF over GST control); in the experiment with ETV3L, 1.2 fold enrichment (6-mer frequency, TF over GST control); with ETS2, 1.17 fold enrichment (6-mer frequency, TF over GST control); in the experiment with SPDEF, 1.29 fold enrichment (6-mer frequency, TF over GST control); with ETV7, 1.09 fold enrichment (6-mer frequency, TF over GST control); with ELF5, 1.14 fold enrichment (6-mer frequency, TF over GST control). In addition, the binding signal was 1.1 fold enrichment (6-mer frequency, TF over GST control) in the experiment with ETV3 and 1.18 fold enrichment (6-mer frequency, TF over GST control) with ETV6.
Turning to GAAGTA, the binding signal in the experiment with ERF is 1.79 fold enrichment (6-mer frequency, TF over GST control); in the experiment with ETV3L it was 1.79 fold enrichment (6-mer frequency, TF over GST control); with ETS2, 2.08 fold enrichment (6-mer frequency, TF over GST control); with SPDEF it was 2.1 fold enrichment (6-mer frequency, TF over GST control); with ETV7, 2.08 fold enrichment (6-mer frequency, TF over GST control); with ELF5 it was 2.34 fold enrichment (6-mer frequency, TF over GST control). In addition, the binding signal with ETV3 is 2.11 fold enrichment (6-mer frequency, TF over GST control); with ETV6 it was 2.52 fold enrichment (6-mer frequency, TF over GST control).
In the case of CCTACC, the binding signal is 1.37 fold enrichment (6-mer frequency, TF over GST control) with ERF; 1.37 fold enrichment (6-mer frequency, TF over GST control) with ETV3L; 1.36 fold enrichment (6-mer frequency, TF over GST control) with ETS2; 1.35 fold enrichment (6-mer frequency, TF over GST control) with SPDEF; 1.21 fold enrichment (6-mer frequency, TF over GST control) in the experiment with ETV7; 1.44 fold enrichment (6-mer frequency, TF over GST control) with ELF5. In addition, the binding signal with ETV3 is 1.35 fold enrichment (6-mer frequency, TF over GST control); with ETV6 it was 1.32 fold enrichment (6-mer frequency, TF over GST control).
Turning to GGGCTT, the binding signal with ERF is 1.19 fold enrichment (6-mer frequency, TF over GST control); with ETV3L, 1.2 fold enrichment (6-mer frequency, TF over GST control); in the experiment with ETS2, 1.22 fold enrichment (6-mer frequency, TF over GST control); with SPDEF, 1.11 fold enrichment (6-mer frequency, TF over GST control); in the experiment with ETV7 it was 1.28 fold enrichment (6-mer frequency, TF over GST control); with ELF5, 1.16 fold enrichment (6-mer frequency, TF over GST control). The binding signal with ETV3 is 1.19 fold enrichment (6-mer frequency, TF over GST control); with ETV6, 1.2 fold enrichment (6-mer frequency, TF over GST control).
On to TCAATT, for which the binding signal with ERF was 1.13 fold enrichment (6-mer frequency, TF over GST control); in the experiment with ETV3L, 1.29 fold enrichment (6-mer frequency, TF over GST control); with ETS2, 1.17 fold enrichment (6-mer frequency, TF over GST control); in the experiment with SPDEF, 1.15 fold enrichment (6-mer frequency, TF over GST control); in the experiment with ETV7 it was 1.12 fold enrichment (6-mer frequency, TF over GST control); with ELF5 it was 1.13 fold enrichment (6-mer frequency, TF over GST control). In addition, the binding signal in the experiment with ETV3 was 1.21 fold enrichment (6-mer frequency, TF over GST control); with ETV6 it was 1.14 fold enrichment (6-mer frequency, TF over GST control).
Consider ACCCGC, for which the binding signal with ERF was 1.27 fold enrichment (6-mer frequency, TF over GST control); with ETV3L it was 1.34 fold enrichment (6-mer frequency, TF over GST control); in the experiment with ETS2, 1.15 fold enrichment (6-mer frequency, TF over GST control); with SPDEF it was 1.16 fold enrichment (6-mer frequency, TF over GST control); with ETV7, 1.18 fold enrichment (6-mer frequency, TF over GST control); with ELF5, 1.25 fold enrichment (6-mer frequency, TF over GST control). Besides, the binding signal is 1.28 fold enrichment (6-mer frequency, TF over GST control) with ETV3 and 1.32 fold enrichment (6-mer frequency, TF over GST control) with ETV6.
Take ACTTGG: the binding signal in the experiment with ERF is 1.28 fold enrichment (6-mer frequency, TF over GST control); in the experiment with ETV3L it was 1.15 fold enrichment (6-mer frequency, TF over GST control); with ETS2, 1.16 fold enrichment (6-mer frequency, TF over GST control); with SPDEF, 1.21 fold enrichment (6-mer frequency, TF over GST control); with ETV7 it was 1.2 fold enrichment (6-mer frequency, TF over GST control); in the experiment with ELF5, 1.16 fold enrichment (6-mer frequency, TF over GST control). Further, the binding signal is 1.2 fold enrichment (6-mer frequency, TF over GST control) in the experiment with ETV3 and 1.16 fold enrichment (6-mer frequency, TF over GST control) in the experiment with ETV6.
